Results on 18 molecules are retold here after PubChem BioAssay (EPA / NIEHS).

The source made the active and inactive calls. The calls were made as follows: active = hit-call score of the fitted dose curve at least 0.9, where 1 is the maximum; inactive = score below 0.9.

Assay [1] is described as follows: ATG_M_32_CIS: Attagene CIS-FACTORIAL HepG2 Assay for M32 Transcription Factor (Internal Marker) (AID 2282949).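 Also: background control marker of the multiplexed CIS panel rather than a real target.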 The settings on record: HepG2 Attagene cis-factorial M32 reporter, mRNA; actives raise or lower the signal. Put shortly: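 Following 24 h chemical exposure of HepG2 cells transiently expressing cis-promoter reporter constructs, reporter transcript levels were determined by RT-PCR with fluorescent labelling and capillary electrophoresis, then fitted bidirectionally against DMSO.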

Assay [2] is described as follows: ATG_M_06_CIS: Attagene CIS-FACTORIAL HepG2 Assay for M06 Transcription Factor (Internal Marker) (AID 2282950). The settings on record: HepG2 Attagene CIS-FACTORIAL M06 internal marker reporter; actives raise or lower the signal. Put shortly:
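Steps: transfect HepG2 with multiplexed cis-element reporter constructs; dose chemical 24 h; extract RNA with DNase treatment; reverse-transcribe, PCR-amplify, 6-FAM label, HpaI digest; separate fragments by capillary electrophoresis. Activity fitted both directions versus DMSO.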

Assay [3] deals with Hypoxia-inducible factor 1-alpha (Homo sapiens) (UniProt Q16665). As to the kind of experiment: ATG_HIF1a_CIS: Attagene CIS-FACTORIAL HepG2 Assay for human Hypoxia Inducible Factor 1 (HIF1A) (AID 2282951). The settings on record: HepG2 Attagene cis-factorial HIF1a reporter transcription; actives raise or lower the signal. The method, boiled down:
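Dosed 24 h, transfected HepG2 cells yielded total RNA whose reporter transcripts were RT-PCR-amplified and sized by capillary electrophoresis using fluorescent labelling; DMSO defined baseline, with gain and loss of signal both fitted.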

The target in assay [4] is Hepatocyte nuclear factor 6 (Homo sapiens) (UniProt Q9UBC0). As to the kind of experiment: ATG_HNF6_CIS: Attagene CIS-FACTORIAL HepG2 Assay for human Hepatocyte Nuclear Factor 6 (HNF6) (AID 2282952). The settings on record: HepG2 Attagene cis-factorial HNF6 reporter transcription; actives raise or lower the signal. Put shortly:
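Cells are HepG2 carrying transiently transfected cis-promoter reporter units. Treatment lasts 24 h, after which reporter transcripts are reverse-transcribed, amplified, FAM-labelled and sized by capillary electrophoresis. DMSO serves as baseline.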

Assay [5] concerns the target Heat shock factor protein 1 (Homo sapiens) (UniProt Q00613). As to the kind of experiment: ATG_HSE_CIS: Attagene CIS-FACTORIAL HepG2 Assay for human Heat Shock Transcription Factor 1 (HSE) (AID 2282953). The settings on record: HepG2 HSE cis-reporter, Attagene RNA transcription; actives raise or lower the signal. Put shortly:
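Cells were transfected with cis-element-driven reporter constructs, dosed for 24 h, then total RNA was reverse-transcribed and reporter cDNA amplified, FAM-labelled and digested with HpaI. Fragments were resolved by capillary electrophoresis; gain or loss was fitted against DMSO.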

Assay [6] can be described thus: ATG_MRE_CIS: Attagene CIS-FACTORIAL HepG2 Assay for human Metal Responsive Element (MRE) (AID 2282954). The settings on record: HepG2 MRE cis-reporter transcription, Attagene multiplex; actives raise or lower the signal. Put shortly:
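HepG2 cells transiently transfected with multiple cis-element reporter units measure endogenous MTF1-driven transcription. After 24 h compound exposure, reporter mRNA is quantified by RT-PCR with 6-FAM labelling, HpaI digestion and capillary electrophoresis; bidirectional fits versus DMSO.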

The nature of assay [7]: ATG_PBREM_CIS: Attagene CIS-FACTORIAL HepG2 Assay for human Phenobarbital-responsive Enhancer Module (PBREM) (AID 2282955). The settings on record: HepG2 PBREM cis-reporter, Attagene multiplexed transcription; actives raise or lower the signal. Put shortly:
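Transfected liver-derived HepG2 cells exposed 24 h; PBREM reporter transcript quantified via RT-PCR and capillary electrophoresis, with activity in either direction referenced to DMSO.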

For assay [8], the target named is Paired box protein Pax-6 (Homo sapiens) (UniProt P26367). The assay can be described thus: ATG_Pax6_CIS: Attagene CIS-FACTORIAL HepG2 Assay for human Paired Box 6 (PAX6) (AID 2282956). The settings on record: HepG2 CIS-FACTORIAL PAX6 reporter transcription, RNA readout; actives raise or lower the signal. Put shortly: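 After twenty-four hours of chemical exposure, transfected HepG2 cells are harvested for RNA. Cis-promoter reporter transcripts are amplified, fluorescently labelled and sized by capillary electrophoresis, with gain and loss of signal scored against DMSO.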
Sequence of Paired box protein Pax-6 (Homo sapiens) (P26367 whole entry, looked up): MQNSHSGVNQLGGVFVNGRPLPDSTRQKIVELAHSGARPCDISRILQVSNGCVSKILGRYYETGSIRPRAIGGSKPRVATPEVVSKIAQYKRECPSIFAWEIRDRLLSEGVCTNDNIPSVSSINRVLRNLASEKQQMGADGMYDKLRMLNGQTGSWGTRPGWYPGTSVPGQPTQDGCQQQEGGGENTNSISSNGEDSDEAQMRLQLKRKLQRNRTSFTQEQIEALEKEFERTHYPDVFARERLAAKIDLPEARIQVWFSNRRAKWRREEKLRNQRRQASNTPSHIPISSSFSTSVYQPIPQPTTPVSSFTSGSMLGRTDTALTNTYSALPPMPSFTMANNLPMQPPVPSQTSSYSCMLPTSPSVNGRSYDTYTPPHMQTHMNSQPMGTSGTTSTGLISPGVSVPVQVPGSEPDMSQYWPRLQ

A short description of assay [9]: ATG_PXRE_CIS: Attagene CIS-FACTORIAL HepG2 Assay for human Pregnane X Receptor Element (PXRE) (AID 2282957). The settings on record: HepG2 Attagene CIS-FACTORIAL PXRE reporter, mRNA; actives raise or lower the signal. The method, boiled down: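 Multiplexed cis-reporter assay in transiently transfected human HepG2 cells; 24 h chemical exposure. Reporter transcripts quantified by RT-PCR with fluorescent labeling and capillary electrophoresis.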

Assay [10] is described as follows: ATG_PPRE_CIS: Attagene CIS-FACTORIAL HepG2 Assay for human Peroxisome Proliferator-activated Response Element (PPRE) (AID 2282958). The settings on record: HepG2 PPRE cis-element reporter, Attagene transcription factor profiling; actives raise or lower the signal. Put shortly: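 Measured endpoint: PPRE-controlled reporter mRNA, detected by RT-PCR and capillary electrophoresis fluorescence, from transiently transfected HepG2 cells 24 h after dosing. Curves fitted in both directions using DMSO baseline.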

Sequence of Hepatocyte nuclear factor 6 (Homo sapiens) (Q9UBC0 whole entry, looked up): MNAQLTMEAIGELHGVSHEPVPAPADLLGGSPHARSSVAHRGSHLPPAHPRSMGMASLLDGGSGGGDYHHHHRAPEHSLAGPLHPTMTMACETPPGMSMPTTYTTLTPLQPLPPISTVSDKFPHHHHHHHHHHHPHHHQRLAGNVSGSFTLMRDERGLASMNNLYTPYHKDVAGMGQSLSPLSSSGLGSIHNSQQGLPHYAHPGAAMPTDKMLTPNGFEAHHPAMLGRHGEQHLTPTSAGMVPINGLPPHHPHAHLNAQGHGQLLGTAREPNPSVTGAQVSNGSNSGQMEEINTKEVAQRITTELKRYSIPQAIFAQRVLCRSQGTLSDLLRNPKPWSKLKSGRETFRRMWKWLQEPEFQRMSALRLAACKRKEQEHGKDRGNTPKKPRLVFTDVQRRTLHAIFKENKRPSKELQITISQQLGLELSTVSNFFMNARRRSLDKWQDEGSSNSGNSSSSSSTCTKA
Sequence of Hypoxia-inducible factor 1-alpha (Homo sapiens) (Q16665 whole entry, looked up): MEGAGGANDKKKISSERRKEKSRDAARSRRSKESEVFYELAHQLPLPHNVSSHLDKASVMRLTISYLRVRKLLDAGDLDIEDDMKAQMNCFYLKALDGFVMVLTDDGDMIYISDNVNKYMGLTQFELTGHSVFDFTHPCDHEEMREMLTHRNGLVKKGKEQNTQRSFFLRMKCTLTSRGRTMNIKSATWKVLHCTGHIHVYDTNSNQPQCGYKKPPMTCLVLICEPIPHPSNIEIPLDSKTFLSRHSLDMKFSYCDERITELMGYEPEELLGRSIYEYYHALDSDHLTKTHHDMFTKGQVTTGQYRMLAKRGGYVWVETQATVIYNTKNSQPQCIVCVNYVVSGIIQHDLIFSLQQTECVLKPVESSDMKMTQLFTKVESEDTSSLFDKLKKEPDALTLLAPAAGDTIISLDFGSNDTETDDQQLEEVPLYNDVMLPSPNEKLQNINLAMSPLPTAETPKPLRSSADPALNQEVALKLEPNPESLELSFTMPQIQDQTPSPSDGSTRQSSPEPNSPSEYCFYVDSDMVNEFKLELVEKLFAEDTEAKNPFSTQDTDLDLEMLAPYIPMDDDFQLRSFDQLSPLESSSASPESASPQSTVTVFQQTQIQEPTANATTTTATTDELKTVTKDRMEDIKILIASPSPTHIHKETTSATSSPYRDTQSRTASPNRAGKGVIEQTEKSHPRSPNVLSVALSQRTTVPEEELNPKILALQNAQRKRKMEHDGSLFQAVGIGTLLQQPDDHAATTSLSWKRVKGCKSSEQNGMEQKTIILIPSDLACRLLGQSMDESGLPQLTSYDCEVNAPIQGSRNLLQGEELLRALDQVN
Sequence of Heat shock factor protein 1 (Homo sapiens) (Q00613 whole entry, looked up, the tested form may be a part): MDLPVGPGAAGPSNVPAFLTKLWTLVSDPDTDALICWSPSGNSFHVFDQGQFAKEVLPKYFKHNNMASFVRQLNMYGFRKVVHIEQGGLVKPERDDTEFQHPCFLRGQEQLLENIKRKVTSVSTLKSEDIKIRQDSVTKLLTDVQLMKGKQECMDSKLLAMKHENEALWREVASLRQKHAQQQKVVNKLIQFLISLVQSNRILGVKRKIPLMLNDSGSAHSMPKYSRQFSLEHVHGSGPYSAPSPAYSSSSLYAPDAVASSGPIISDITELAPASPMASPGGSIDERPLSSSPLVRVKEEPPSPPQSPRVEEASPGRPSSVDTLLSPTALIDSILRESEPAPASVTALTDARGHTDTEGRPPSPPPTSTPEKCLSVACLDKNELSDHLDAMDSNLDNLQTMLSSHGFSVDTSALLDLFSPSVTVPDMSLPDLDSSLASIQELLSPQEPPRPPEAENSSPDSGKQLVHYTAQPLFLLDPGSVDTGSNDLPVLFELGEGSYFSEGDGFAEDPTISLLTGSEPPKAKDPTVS

In the case of `Cc1cc(Cl)ccc1OCCCC(=O)O`, the call in assay [1], in assay [2], in assay [3], in assay [4], in assay [5] and in [6] was inactive. The result in assay [7], in [8], in assay [9] and in assay [10] was inactive.

For the molecule `O=C(N[C@H]1CN2CCC1CC2)c1ccc2c(c1)OCCO2`, the molecule was called inactive in assay [1], in [2], in assay [3], in assay [4], in assay [5] and in assay [6]. Also, the result in assay [7], in assay [8] and in [9] was inactive. Moreover, the half-maximal activity concentration (AC50) in assay [10] was 100 µM (active).

In the case of `O=C(CCl)NCO`, the molecule was classed as inactive in [1], in assay [2], in assay [3], in assay [4], in assay [5] and in assay [6]. The outcome in assay [7], in assay [8] and in assay [10] was inactive.

`N#CCCC(Br)(C#N)CBr` (centres undefined): the outcome in assay [1], in [2], in assay [3], in [7] and in assay [10] was inactive. The AC50 in [4] is 33.4 µM (active); in assay [5], 62.9 µM (active); in assay [6], 49.5 µM (active); in assay [8], 46.3 µM (active); in assay [9], 33.4 µM (active).

For the molecule `Nc1c(Oc2ccccc2)cc(O)c2c1C(=O)c1ccccc1C2=O`, the molecule was classed as inactive in assay [1], in [2], in [3], in [4], in assay [5] and in assay [6]. The outcome in assay [7], in [8] and in [10] was inactive.

For the molecule `Cc1ccc2nc3sc(=O)sc3nc2c1`, the molecule was classed as inactive in [1], in [2], in [3], in assay [4], in [6] and in [7]. Further, in [10], the outcome was inactive. The AC50 is 12.3 µM (active) in [5], 7.08 µM (active) in [8] and 6.36 µM (active) in assay [9].

In the case of `C#CCO`, the call in assay [1], in assay [2], in assay [3], in assay [4], in [5] and in [6] was inactive. Besides, the result in [7], in assay [8], in assay [9] and in assay [10] was inactive.

For `C=CCOC(N)=O`, the molecule was called inactive in [1], in assay [2], in assay [3], in assay [4], in [5] and in assay [6]. For the same molecule, the result in [7], in assay [8], in [9] and in [10] was inactive.

On to `CC(C)(C)c1ccccc1O`, for which the AC50 is 170 µM (active) in assay [1]; 182 µM (active) in [3]; 147 µM (active) in assay [4]; 149 µM (active) in [6]; 165 µM (active) in assay [8]; 23.9 µM (active) in assay [9]. In addition, the molecule was classed as inactive in assay [2], in assay [5], in [7] and in [10].

Turning to `O=C(NC(=O)c1c(F)cccc1F)Nc1ccc(Cl)cc1`, the result in [1], in assay [2], in [3], in assay [4], in assay [5] and in [6] was inactive. For the same molecule, the outcome in assay [7], in assay [8], in [9] and in assay [10] was inactive.

`BrCc1ccc(Br)cc1`: the outcome in assay [1], in assay [2], in [3], in [4], in assay [5] and in [6] was inactive. Further, the result in assay [7], in assay [8], in assay [9] and in assay [10] was inactive.

Consider `Cc1cc(Cl)ccc1O`, for which the molecule was classed as inactive in assay [1], in assay [2], in [3], in assay [4], in assay [5] and in [6]. The outcome in assay [7], in [8] and in assay [10] was inactive.

Turning to `ClCc1ccccc1Cl`, the molecule was called inactive in assay [1], in assay [2], in [3] and in assay [6]. Besides, the AC50 in [4] was 100 µM (active); in assay [5], 164 µM (active); in [8], 100 µM (active).

As to `COCC(=O)N(c1c(C)cccc1C)[C@H](C)C(=O)OC`, the molecule was called inactive in [1], in assay [2], in assay [3], in assay [4], in [5] and in [6]. Besides, the result in assay [7], in assay [8] and in assay [10] was inactive. The AC50 in assay [9] was 27.7 µM (active).

With `CCOP(=O)(OCC)OC(=CCl)c1ccc(Cl)cc1Cl`, the molecule was called inactive in [1], in assay [2], in assay [3], in [4], in [5] and in assay [6]. The result in assay [8] and in assay [10] was inactive. The figures for the AC50 in assay [7] and in [9] were 6.62 µM (active) and 0.754 µM (active), respectively.

In the case of `Nc1ncn[nH]1`, the call in assay [1], in assay [2], in [3], in [4], in assay [5] and in [6] was inactive. Moreover, the result in [7], in [8], in [9] and in assay [10] was inactive.

For the molecule `Cc1ccc(CCl)cc1`, the molecule was called inactive in assay [1], in assay [2], in assay [3], in assay [4], in assay [5] and in [6]. Further, the result in [7], in [8], in assay [9] and in assay [10] was inactive.

Consider `OC(c1ccc(Cl)cc1)(c1ccc(Cl)cc1)c1cccnc1`, for which the call in assay [1], in assay [2], in assay [3], in assay [4], in assay [5] and in assay [6] was inactive. Also, the result in [7], in [8] and in assay [10] was inactive. Also, the AC50 in assay [9] is 1.89 µM (active).

Broadly, the AC50 is the concentration at which the activity in the assay is half-maximal.
